Reference: the supplement of paper PMC5919970
Counter-ions that a name gives are not always drawn. Whole data set: some 2,000 compounds, median “fractional viability relative to vehicle” near 0.91, cut for the lowest 2% near 0.045. This excerpt belongs to a sample that is enriched for the lowest values.

Test system: TYKNU
Assay: fractional viability relative to vehicle; TYKNU is a high-grade serous ovarian cancer line; higher = less growth inhibition
Settings: 72 h
In short: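 TYKNU control cells or lentiCRISPRv2 knockout derivatives were seeded at 500 cells per well into drug-stamped 384-well plates holding a ~2100-compound library at 2 or 10 μM, in duplicate. Cells were grown at 37 °C in 5% CO2 in RPMI 1640 with 10% FBS, and drug treatment lasted 72 h. Viability was read by Cell Titer Glo luminescence. Duplicate treatment wells were averaged and normalised to duplicate control wells from the same plate position.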

[1] = 2uM, genotype: DNM1L knockout (sgDNM1L #1)
[2] = 2uM, genotype: sgCTRLA1 (non-targeting control)
[3] = 10uM, genotype: DNM1L knockout (sgDNM1L #1)
[4] = 10uM, genotype: sgCTRLA1 (non-targeting control)

Compound	fractional viability [1]	fractional viability [2]	fractional viability [3]	fractional viability [4]
C[C@@H]1CC[C@@]2(OC1)O[C@H]1C[C@H]3[C@@H]4CC=C5C[C@@H](O[C@@H]6O[C@H](CO)[C@@H](O[C@@H]7O[C@@H](C)[C@H](O)[C@@H](O)[C@H]7O)[C@H](O)[C@H]6O[C@@H]6O[C@@H](C)[C@H](O)[C@@H](O)[C@H]6O)CC[C@]5(C)[C@H]4CC[C@]3(C)[C@H]1[C@@H]2C [Dioscin]	0.0559	0.0816	0.0468	0.0196
Cc1cc2c(C(C)C)c(O)c(O)c(C=O)c2c(O)c1-c1c(C)cc2c(C(C)C)c(O)c(O)c(C=O)c2c1O [Gossypol]	0.9	1.04	0.253	0.247
CCN(Cc1ccc(Cl)nc1)/C(=C/[N+](=O)[O-])NC [Nitenpyram]	0.733	1.08	0.638	0.862
Cc1ccc(-n2nccn2)c(C(=O)N2CCN(c3nc4cc(Cl)ccc4o3)CC[C@H]2C)c1 [Suvorexant (MK-4305)]	0.969	1.14	0.861	1.04
CC(C)=CCC[C@]1(C)C=Cc2c(O)c3c(c(CC=C(C)C)c2O1)O[C@]12C(=C[C@@H]4C[C@H]1C(C)(C)O[C@@]2(C/C=C(/C)C(=O)O)C4=O)C3=O [Gambogic Acid]	0.068	0.0361	0.0214	0.00876
CN(C)Cc1c[nH]c2ccccc12 [Gramine]	0.908	1.14	0.859	0.971
[O-][n+]1ccccc1[S-].[O-][n+]1ccccc1[S-].[Zn+2] [Zinc Pyrithione]	0.0424	0.0207	0.0251	0.0128
Cc1sc2c(c1C)C(c1ccc(Cl)cc1)=N[C@@H](CC(N)=O)c1nnc(C)n1-2	0.35	0.412	0.319	0.408
c1ccc([C@@H]2C[C@H]2NC2CCNCC2)cc1	0.728	0.964	0.712	0.824
CC(=O)Nc1ccc(Cc2ccc(NC(C)=O)cc2)cc1	0.759	0.99	0.747	0.791
O=C(O[C@H]1C[C@H]2CC[C@@H](C1)[N+]21CCCC1)C(O)(c1ccccc1)c1ccccc1 [Trospium chloride]	0.962	1.06	0.908	1.09
Cc1cccc(Cc2c[nH]cn2)c1C [Detomidine HCl]	1.07	1.01	0.798	1.1
CN[C@@H]1C[C@H]2O[C@@](C)([C@@H]1OC)n1c3ccccc3c3c4c(c5c6ccccc6n2c5c31)C(=O)NC4 [Staurosporine]	0.092	0.066	0.0336	0.0269
Cn1c(COP(=O)(NCCBr)NCCBr)cnc1[N+](=O)[O-]	1.47	1.27	0.89	1.27
CCN(CC)C(=O)c1ccc(C2=CC3(CCNCC3)Oc3cccc(O)c32)cc1	1.05	1.03	0.914	0.931
C[C@@H]1O[C@@H](O[C@H]2C[C@@H](O)[C@]3(CO)[C@H]4[C@H](O)C[C@]5(C)[C@@H](C6=CC(=O)OC6)CC[C@]5(O)[C@@H]4CC[C@]3(O)C2)[C@H](O)[C@H](O)[C@H]1O [Ouabain]	0.05	0.0369	0.0346	0.0311
N#C[C@H](O[C@@H]1O[C@H](C(=O)O)[C@@H](O)[C@H](O)[C@H]1O)c1ccccc1 [Laetrile]	0.984	1.23	0.709	1.16
COc1cc(-n2c(=S)[nH]c3ccccc3c2=O)c(Cl)cc1Cl [Mdivi-1]	0.879	0.994	0.654	0.851
Cc1cccc(C)c1NC(=O)CN1CCCC1=O [Nefiracetam]	0.909	1.08	1.02	1.16
CC(C)N(CCNC(=O)CN1CCCC1=O)C(C)C [Pramiracetam]	0.94	1.16	0.882	1.02
C[C@@H]1[C@H](O)[C@@H](C)/C=C/C=C/CC/C=C/C=C/C=C/C=C/[C@H](O[C@H]2O[C@@H](C)[C@H](O)[C@@H](N)[C@H]2O)C[C@@H]2O[C@](O)(C[C@@H](O)[C@H](O)CC[C@@H](O)C[C@@H](O)C[C@@H](O)CC(=O)O[C@H]1C)C[C@H](O)[C@H]2C(=O)O [Nystatin (Fungicidin)]	0.929	1.11	0.854	1.03
O=C(O)c1nn(Cc2ccc(Cl)cc2Cl)c2ccccc12 [Lonidamine]	0.961	1.06	0.87	1.16
Cc1sc2c(c1C)C(c1ccc(Cl)cc1)=N[C@@H](CC(=O)OC(C)(C)C)c1nnc(C)n1-2	0.37	0.516	0.278	0.394
O=C(O)CNC(=O)c1c(O)c2ccccc2n(Cc2ccccc2)c1=O	1.04	1.17	0.762	1
O=c1[nH]c2ccc(Cl)cc2c(N[C@@H]2CN3CCC2CC3)c1-c1nc2ccccc2[nH]1	0.154	0.195	0.0777	0.0446
O=S(=O)(CC1CS1)c1ccc(Oc2ccccc2)cc1 (centres undefined)	0.744	0.851	0.163	0.172

Compound	fractional viability [1]	fractional viability [2]	fractional viability [3]	fractional viability [4]
C[C@](O)(COc1ccc(C#N)cc1)C(=O)Nc1ccc(C#N)c(C(F)(F)F)c1	1	1.13	0.879	1.03
CCN1CCN(C(=O)Cc2ccc(Nc3ncc(F)c(Nc4ccc(C(=O)Nc5ccccc5Cl)cc4)n3)cc2)CC1 [Aurora A Inhibitor I]	0.904	0.926	0.0479	0.0775
NC(=O)CN1CC(O)CC1=O (centres undefined) [Oxiracetam]	0.755	1.16	0.688	0.976
C#C[C@]1(O)C=C[C@H]2[C@@H]3CCC4=CC(=O)CC[C@@H]4[C@H]3CC[C@@]21CC [Gestodene]	1.13	1.04	0.861	0.945
CC1=C(O)C(=O)C=C2C1=CC=C1[C@@]2(C)CC[C@@]2(C)[C@@H]3C[C@](C)(C(=O)O)CC[C@]3(C)CC[C@]12C [Celastrol]	0.0457	0.0557	0.0154	0.0139
CC(C)(C)c1cc(C=C(C#N)C#N)cc(Br)c1O	1.21	1.08	1.09	0.939
CCOc1ccccc1-n1c(C(C)N2CCN(C(=O)COc3ccc(Cl)cc3)CC2)nc2ccccc2c1=O (centres undefined) [Erastin]	0.123	0.0716	0.0411	0.0416
O=[N+]([O-])/C=C/c1ccc2c(c1)OCO2	0.362	0.336	0.0604	0.0474
Cc1cccc(C(C)c2c[nH]cn2)c1C (centres undefined) [Medetomidine HCl]	1.09	1.09	0.755	1.03
O=[N+]([O-])c1ncc[nH]1 [Azomycin]	0.753	1.09	0.757	0.975
CC[C@H](C)[C@@H]([C@@H](CC(=O)N1CCC[C@H]1[C@H](OC)[C@@H](C)C(=O)N[C@H](C)[C@@H](O)c1ccccc1)OC)N(C)C(=O)[C@@H](NC(=O)[C@@H](NC)C(C)C)C(C)C [Monomethyl auristatin E (MMAE)]	0.0977	0.0889	0.0769	0.0612
Cc1cccc([C@H](C)c2c[nH]cn2)c1C [Dexmedetomidine]	1.06	1.23	0.8	1.05
CCCCCCCCCCCCCCCC[n+]1ccccc1 [Cetylpyridinium Chloride]	0.216	0.196	0.0152	0.0105
Cc1ccccc1-n1c(Cn2ncc3c(N)ncnc32)nc2cccc(C)c2c1=O	0.87	1.14	0.731	1.15
CCc1c(C(=O)C(N)=O)c2c(OCC(=O)O)cccc2n1Cc1ccccc1	1.09	1.02	0.94	0.973
Cn1cc(C2=C(c3cn(C4CCN(Cc5ccccn5)CC4)c4ccccc34)C(=O)NC2=O)c2ccccc21	0.952	0.961	0.948	0.916
Cc1cc(C(C#N)c2ccc(Cl)cc2)c(Cl)cc1NC(=O)c1cc(I)cc(I)c1O (centres undefined) [Closantel Sodium]	0.98	1.19	0.879	0.97
Cc1cc(C(C#N)c2ccc(Cl)cc2)c(Cl)cc1NC(=O)c1cc(I)cc(I)c1O (centres undefined) [Closantel]	1.13	1.17	0.948	1.1
COc1ccc(C[C@H]2NC[C@H](O)[C@H]2OC(C)=O)cc1 [Anisomycin]	0.109	0.0785	0.118	0.0319
COc1cc(C)[nH]c(=O)c1CNC(=O)c1c(C)n([C@H](C)C2CCOCC2)c2ccccc12	0.85	0.972	0.755	0.698
CCc1cc2c(s1)-n1c(C)nnc1CN=C2c1ccccc1Cl [Etizolam]	0.778	1	0.707	0.96
CC(C)(C)[C@]1(O)CC2OC(=O)CC23C(=O)OC2OC(=O)[C@H](O)C231 (some centres undefined) [Bilobalide]	0.854	1.09	0.975	1.11
O=C1CCC[C@@H]2[C@H]3CCCN4CCC[C@@H](CN12)[C@@H]34 [(+)-Matrine]	0.865	1.03	0.795	1
COc1cc([C@@H]2c3cc4c(cc3[C@H](O)[C@H]3COC(=O)[C@@H]23)OCO4)cc(OC)c1OC [Picropodophyllin (PPP)]	0.139	0.142	0.121	0.0713
O=C(NCC1CCOCC1)c1cnc(Nc2ccc(Cl)cc2Cl)nc1C(F)(F)F	1.03	1.32	0.768	1.19
